Assay results published in PubChem BioAssay (NCATS).
Inconclusive results are not listed. Active and inactive are the calls of the source. The call rests on the fitted dose curve; in most records, active means well fitted curve in the direction sought with a large enough effect; inconclusive means small, poorly fitted or top-dose-only effect, or another doubt; inactive means no such curve, though single readings can be large; an effect the other way counts as inactive or inconclusive.

Legend:
[1] = system: Zika virus NS2B-NS3 protease (linked construct); assay: Primary screen NINDS Rhodamine qHTS for Zika virus inhibitors (AID 1347160); further: nearly all actives have a fitted effect of over 55% in size; on activity change, negative = inhibition: on the % scale 0 is the no-effect control and ±100 the full control effect
In short: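 Kinetic fluorescence (Ex 480 nm, Em 540 nm) over 15 min with 1.5 microM Rhodamine110 peptide and 25 nM linked protease.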

[2] = molecular target: Calcium and integrin-binding protein 1 (Homo sapiens) (UniProt Q99828); assay: Primary qHTS for Identification of Calcium Integrin Binding Protein 1 (CIB1) Competitor (AID 1508620);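 further: GST tagged CIB1 binding a fluorescein labelled alphaIIb integrin peptide tracer; top concentration of the series differs between compounds; on the % scale 0 is the no-effect control and ±100 the full control effect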
Sequence of Calcium and integrin-binding protein 1 (Homo sapiens) (Q99828 whole entry, looked up): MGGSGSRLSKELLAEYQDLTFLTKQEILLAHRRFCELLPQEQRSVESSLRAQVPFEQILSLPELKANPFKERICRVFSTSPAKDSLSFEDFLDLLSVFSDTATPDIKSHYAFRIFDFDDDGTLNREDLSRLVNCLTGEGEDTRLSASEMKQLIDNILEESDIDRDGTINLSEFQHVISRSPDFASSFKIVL
In short: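 Fluorescence polarization competition: GST-tagged CIB1 (1 uM final) preincubated with compound 15 min at room temperature, then FITC-labelled alphaIIb peptide (100 nM final) added. After 15 min at room temperature, polarization read at Ex 480/Em 540.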

[3] = molecular target: Glutathione peroxidase 1 (Homo sapiens) (UniProt P07203); assay: Primary qHTS Assay for Inhibitors of Recombinant Selenoprotein Glutathione Peroxidase 1 (GPX1) (AID 1845191); further: nearly all actives have a fitted effect of over 65% in size; on activity, negative = inhibition: on the % scale 0 is the no-effect control and ±100 the full control effect
Sequence of Glutathione peroxidase 1 (Homo sapiens) (P07203 whole entry, looked up): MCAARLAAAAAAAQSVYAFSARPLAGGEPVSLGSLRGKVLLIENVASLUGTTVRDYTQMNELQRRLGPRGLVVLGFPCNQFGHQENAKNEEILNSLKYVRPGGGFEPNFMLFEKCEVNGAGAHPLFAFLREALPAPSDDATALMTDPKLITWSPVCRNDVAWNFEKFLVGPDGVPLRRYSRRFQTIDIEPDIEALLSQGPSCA
In short: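 GR-coupled assay: compounds preincubated 30 min at room temperature with GPX1, then reaction started with CHP; final 10 nM GPX1, 1 mM GSH, 0.5 mM CHP, 0.5 mM NADPH, 100 nM GR, 0.01% BSA, pH 7.5 Tris buffer. NADPH fluorescence (340/450 nm) read at 0 and 15 min.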

[4] = molecular target: Phospholipid hydroperoxide glutathione peroxidase GPX4 (Homo sapiens) (UniProt P36969); assay: Primary qHTS Assay for Inhibitors of Recombinant Selenoprotein Glutathione Peroxidase 4 (GPX4) (AID 1845192); further: on the % scale 0 is the no-effect control and ±100 the full control effect; nearly all actives have a fitted effect of over 65% in size
Sequence of Phospholipid hydroperoxide glutathione peroxidase GPX4 (Homo sapiens) (P36969 whole entry, looked up): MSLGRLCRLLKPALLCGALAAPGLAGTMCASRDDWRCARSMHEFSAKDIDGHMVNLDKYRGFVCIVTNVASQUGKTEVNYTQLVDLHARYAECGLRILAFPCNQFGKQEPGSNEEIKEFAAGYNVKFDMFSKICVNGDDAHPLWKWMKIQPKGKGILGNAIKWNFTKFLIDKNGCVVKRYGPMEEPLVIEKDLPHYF
In short: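 GR-coupled assay: recombinant GPX4 preincubated 30 min with compound at room temperature; final 200 nM GPX4, 1 mM GSH, 0.5 mM cumene hydroperoxide, 0.5 mM NADPH, 100 nM GR, 0.01% BSA, pH 7.5 Tris. NADPH fluorescence (340/450 nm) read at 0 and 15 min.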

[5] = molecular target: Luciferin 4-monooxygenase (Photinus pyralis) (UniProt P08659); assay: Primary firefly luciferase (FLuc) qHTS assay for identification of artifact compounds. (AID 1845220); details: outcome: dose series up to 54.1 µM unless noted; further: nearly all actives have a fitted effect of over 60% in size;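 on activity change, negative = inhibition: plate controls were DMSO vehicle for no effect and no enzyme for full effect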
In short: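 Titrated compounds were incubated 15 min at RT, protected from light, with luciferin and ATP at 10 uM; reaction started with 10 nM FLuc, luminescence imaged at 5 min, and concentration-response fitted by Hill equation.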

[6] = Primary fluorescence-based thiol-reactive (MSTI) qHTS assay for identification of artifact compounds. (AID 1845221);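 further: thiol-reactive compounds lower the probe fluorescence signal; nearly all actives have a fitted effect of over 65% in size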
In short: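 Thiol-reactive compounds detected by quenching of 4 uM MSTI fluorescence (525/598 nm) after 1 h room-temperature dark incubation in PBS pH 7.4, 2% DMSO. qHTS titration; percent inhibition Hill-fitted against Acetyl-MSTI/MSTI controls.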

[7] = system: Nanoluciferase (engineered Oplophorus gracilirostris luciferase); assay: Primary Nanoluciferase (NLuc) qHTS assay for identification of artifact compounds. (AID 1845222);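 further: NLuc secreted into diluted conditioned medium of S16 cells; 0% = DMSO and -100% = no enzyme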
In short: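 qHTS format, against NLuc in S16 cell-conditioned medium. Nano-Glo substrate 1:100 was added after 15 min at room temperature. Luminescence was taken after a further 5 min.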

[8] = Primary redox qHTS assay for identification of artifact compounds. (AID 1845223);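 further: 0% = DMSO and 100% = reference compound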
In short: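 Amplex Red (25 uM) and HRP (250 mU/mL) in HBSS, with compounds for 15 min, then 250 uM DTT for 30 min, room temperature, dark. Fluorescence 525/598 nm read; normalized to DMSO and 10 uM DA3003; Hill fit.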

NIH3T3 = assay: Cytotoxic Profiling of Annotated Libraries Using Quantitative High-Throughput Screening (AID 1296008); details: Five cell lines viability, CellTiter-Glo ATP luminescence, 48-72 h; max response: hits give low values; further: nearly all actives have a fitted effect of over 60% in size; on max response: on the % scale 0 is the no-effect control and ±100 the full control effect
In short: (§1)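 Cells exposed to compounds for 48 or 72 hr at 37 degrees Celsius. Viability read as ATP-coupled luminescence with CellTiter-Glo after 10 min at room temperature.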

C33A = assay: Primary qHTS to identify gynecologic anti-cancer compounds using libraries of approved drugs and bioactive compounds (AID 1345084); details: Gynecologic cancer cell panel viability, ATPlite luminescence, 48 h; series mostly up to 57.5 µM; further: on the % scale 0 is the no-effect control and ±100 the full control effect; nearly all actives have a fitted effect of over 55% in size
In short: (§2)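 Five-point cytotoxicity, 48 h drug exposure at 37 C, 5% CO2, on cells seeded 16 h beforehand. ATP content read by ATPlite luminescence.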

CAOV3 = assay: as above; details: Gynecologic cancer cell panel viability, ATPlite luminescence, 48 h; series mostly up to 57.5 µM
In short: as §2

CASKI = assay: as above; details: Gynecologic cancer cell panel viability, ATPlite luminescence, 48 h; series mostly up to 57.5 µM
In short: as §2

Es-2 = assay: as above; details: Gynecologic cancer cell panel viability, ATPlite luminescence, 48 h; series mostly up to 57.5 µM
In short: as §2

Hek293T = assay: as above; details: Gynecologic cancer cell panel viability, ATPlite luminescence, 48 h, control line for the selectivity index; series mostly up to 57.5 µM
In short: as §2

JEG-3 = assay: as above; details: Gynecologic cancer cell panel viability, ATPlite luminescence, 48 h; series mostly up to 57.5 µM
In short: as §2

OV90 = assay: as above; details: Gynecologic cancer cell panel viability, ATPlite luminescence, 48 h; series mostly up to 57.5 µM
In short: as §2

PA-1 = assay: as above; details: Gynecologic cancer cell panel viability, ATPlite luminescence, 48 h; series mostly up to 57.5 µM
In short: as §2

Tov-21-G = assay: as above; details: Gynecologic cancer cell panel viability, ATPlite luminescence, 48 h; series mostly up to 57.5 µM
In short: as §2

Tov112D = assay: as above; details: Gynecologic cancer cell panel viability, ATPlite luminescence, 48 h; series mostly up to 57.5 µM
In short: as §2

HaCat = assay: Cytotoxic Profiling of Annotated Libraries Using Quantitative High-Throughput Screening (AID 1296008); details: Five cell lines viability, CellTiter-Glo ATP luminescence, 48-72 h; max response: hits give low values; further: nearly all actives have a fitted effect of over 60% in size
In short: as §1

Cc1[nH]c2ccc(Cl)cc2c1CCN(C)C
inactive: Potency [1] | Potency [2] | Potency [3] | Potency [4] | outcome [5] | Potency [6] | Potency [7] | Potency [8] | outcome (NIH3T3) | Potency (C33A) | Potency (CAOV3) | Potency (CASKI) | Potency (Es-2) | Potency (Hek293T) | Potency (JEG-3) | Potency (OV90) | Potency (PA-1) | Potency (Tov-21-G) | Potency (Tov112D)

C/C=C(\C)C(=O)OC1C2C3(C)CCC(OC4CC(OC)C(OC5OC(C)C(O)C(OC)C5O)C(C)O4)CC3CCC23OC32CCC(C(C)=O)C2(C)C1OC(=O)/C(C)=C/C (stereo not drawn)
inactive: Potency [1] | Potency [2] | Potency [3] | Potency [4] | activity change, negative = inhibition [5] 0.886% [at 11.6 µM] | activity change, negative = thiol reactive [6] 84.6% [at 11.5 µM] | activity, negative = inhibition [7] 2.09% [at 11.6 µM] | redox activity (% of DA3003) [8] 18.3% [at 11.5 µM] | outcome (HaCat) | max response (NIH3T3) -16.5% | activity change, negative = cytotoxicity (C33A) 10.6% [at 11.6 µM] | activity change, negative = cytotoxicity (CAOV3) 0.328% [at 11.6 µM] | activity change, negative = cytotoxicity (CASKI) -3.16% [at 11.6 µM] | activity change, negative = cytotoxicity (Es-2) -0.14% [at 11.6 µM] | activity change, negative = cytotoxicity (Hek293T) 2.72% [at 11.6 µM] | activity change, negative = cytotoxicity (JEG-3) 7.67% [at 11.6 µM] | activity change, negative = cytotoxicity (OV90) 2.67% [at 11.6 µM] | activity change, negative = cytotoxicity (PA-1) 2.59% [at 11.6 µM] | activity change, negative = cytotoxicity (Tov-21-G) -0.804% [at 11.6 µM] | activity change, negative = cytotoxicity (Tov112D) -1.3% [at 11.6 µM]

COc1cc2c(cc1O)C1(C)CCC(O)C(C)(C)C1CC2=O (stereo not drawn)
inactive: Potency [1] | Potency [2] | Potency [3] | Potency [4] | outcome [5] | outcome (HaCat) | outcome (NIH3T3) | Potency (C33A) | Potency (CAOV3) | Potency (CASKI) | Potency (Es-2) | Potency (Hek293T) | Potency (JEG-3) | Potency (OV90) | Potency (PA-1) | Potency (Tov-21-G) | Potency (Tov112D)

COC(=O)C12C(=O)C(C)(O)C(=O)C1(C)C(C)=CC1C3(C=O)CCC(OC(C)=O)C(C)(C)C3CCC12C (stereo not drawn)
inactive: Potency [2] | Potency [3] | Potency [4] | outcome [5] inactive [at 25.7 µM] | Potency [6] | Potency [7] | Potency [8] | max response (HaCat) -17.3% | max response (NIH3T3) -2.03% | Potency (C33A) | Potency (CAOV3) | Potency (CASKI) | Potency (Es-2) | Potency (Hek293T) | Potency (JEG-3) | Potency (OV90) | Potency (PA-1) | Potency (Tov-21-G) | Potency (Tov112D)

Cc1ccc(Cn2nc(C(=O)N[C@@H]3C(C)(C)[C@@H]4CC[C@@]3(C)C4)cc2-c2ccc(Cl)c(C)c2)cc1
inactive: Potency [1] | Potency [2] | Potency [3] | Potency [4] | outcome [5] | Potency [6] | Potency [7] | Potency [8] | max response (NIH3T3) -3.82% | Potency (C33A) | Potency (CASKI) | Potency (Es-2) | Potency (Hek293T) | Potency (JEG-3) | Potency (OV90) | Potency (PA-1) | Potency (Tov-21-G) | Potency (Tov112D)
